Experimental data published in PubChem BioAssay.
Values without a mark were called inactive. The rule behind the calls is not given here.

Each molecule was assayed against Pantothenate synthetase (Mycobacterium tuberculosis (strain ATCC 25618 / H37Rv)) (UniProt P9WIL5) (assay: Coupled enzyme confirmation of inhibitors against recombinant Mtb PanC (AID 375;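 note: 0% = full reaction with vehicle and 100% = no enzyme background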)). Settings: coupled enzyme assay; at 10 µM, active compounds read high.
Sequence of Pantothenate synthetase (Mycobacterium tuberculosis (strain ATCC 25618 / H37Rv)) (P9WIL5 whole entry, looked up): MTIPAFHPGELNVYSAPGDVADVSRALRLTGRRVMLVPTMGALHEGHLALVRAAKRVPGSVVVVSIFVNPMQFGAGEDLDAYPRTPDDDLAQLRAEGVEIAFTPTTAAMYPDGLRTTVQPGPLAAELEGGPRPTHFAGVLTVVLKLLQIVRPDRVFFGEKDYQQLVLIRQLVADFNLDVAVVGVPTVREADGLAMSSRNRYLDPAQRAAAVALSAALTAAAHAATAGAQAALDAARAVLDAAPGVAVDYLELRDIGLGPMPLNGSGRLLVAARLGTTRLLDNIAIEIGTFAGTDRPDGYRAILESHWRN

| Compound | inhibition [%] |
| --- | --- |
| O=C(Nc1cccnc1)c1ccc2c(c1)C(=O)N(Cc1cccnc1)C2=O | 0 |
| Nc1nnc(SCC(=O)N2CCN(c3ccccc3)CC2)n1-c1ccccc1 | 7 |
| CCn1c(=O)c2cc(S(=O)(=O)NCc3ccccc3)ccc2n(CC)c1=O | 0 |
| O=C(Nc1cccnc1)Nc1ccc2c(c1)OCO2 | 0 |
| Cc1cc(C)nc(-n2nc(C)cc2NC(=O)c2ccc(Br)o2)n1 | 0 |
| CCS(=O)(=O)CCn1c([N+](=O)[O-])cnc1C | 7 |
| Cc1ccc2c(c1)CCCN2C(=O)c1ccc2c(c1)OCO2 | 0 |
| Cc1onc(-c2ccccc2)c1C(=O)N1CCCSC1=Nc1ccccc1 | 6 |
| COc1ccc(C2c3c(-c4ccccc4O)n[nH]c3C(=O)N2CCc2ccc(OC)c(OC)c2)cc1 (stereo not given) | 0 |
| O=C(CSc1nc2ccccc2o1)Nc1ccccc1 | 0 |
| Cc1cnc(NC(=O)CSc2nc3ccccc3c(=O)[nH]2)s1 | 3 |
| O=C(Nc1cnn(Cc2ccc(F)cc2)c1)c1cnccn1 | 2 |
| CCc1oc2ccccc2c1C(=O)c1cc(Br)c(O)c(Br)c1 | 0 |
| Cc1csc(NC(=O)c2ccco2)n1 | 0 |
| Cc1ccc(NC(=O)C2CCCNC2=O)nc1 (stereo not given) | 0 |
| CC(C)(C)c1ccc(C(O)CCCN2CCC(C(O)(c3ccccc3)c3ccccc3)CC2)cc1 (stereo not given) | 0 |
| Cc1ccccc1NC(=O)C1CCC(C)(C(=O)O)C1(C)C (stereo not given) | 0 |
| CCOC(=O)C1CCN(S(=O)(=O)c2cc(Cl)c(C)cc2OC)CC1 | 4 |
| COC(=O)c1sc(N)c(C(=O)OC)c1CSc1nc2sc3c(c2c(=O)n1C)CCC3 | 0 |
| Cc1cccc(NC(=O)CCn2ccnc2C)c1 | 0 |

| Compound | inhibition [%] |
| --- | --- |
| CCn1c(SCC(=O)C(C)(C)C)nnc1-c1cnccn1 | 0 |
| CCOC(=O)C1=C(CS(=O)(=O)c2ccc(F)c(C)c2)NC(=O)NC1c1ccc(O)c(O)c1 (stereo not given) | 7 |
| CC(C)CC1NC2(C(=O)N(C)c3ccccc32)C2C(=O)N(C(C)C)C(=O)C12 (stereo not given) | 0 |
| CCOC(=O)CCNC(=O)Nc1ccc2nc(C)n(Cc3ccccc3Cl)c(=O)c2c1 | 5 |
| Cc1c(N=C2SCC(=O)N2c2c(C)n(C)n(-c3ccccc3)c2=O)c(=O)n(-c2ccccc2)n1C | 3 |
| CC(=O)C1=C(C)OC(N)=C(C#N)C1c1ccncc1 (stereo not given) | 0 |
| COc1cc2[nH]c(=O)c(C(=O)NCCCN3CCCCC3)c(O)c2cc1OC | 3 |
| Cc1c(C(=O)NCc2ccccn2)oc2ccccc12 | 0 |
| Cc1nc2nc(SCC(=O)NCc3ccco3)nn2c(C)c1Cc1ccccc1 | 0 |
| CCOc1ccc(NC(=O)CSc2nnc(Cc3cccn3C)n2-c2ccc(OC)cc2)cc1 | 1 |
| O=C(NC1CCCC1)C1CC1c1ccccc1 (stereo not given) | 0 |
| Cc1cccc(C2CC(c3ccccc3)Nc3nc(N)nn32)c1 (stereo not given) | 0 |
| Cc1ccc(S(=O)(=O)Nc2cc(C(=O)O)ccc2N2CCCCC2)cc1 | 0 |
| C=CCn1c(=O)[nH]c2cc(C(=O)N3CCN(c4ccc(C(C)=O)cc4)CC3)ccc2c1=O | 1 |
| COC(=O)c1ccccc1NC(=O)C1CC(=O)N(c2ccccc2)C1 (stereo not given) | 4 |
| O=C(CCn1c(=O)sc2ccccc21)Nc1nccs1 | 0 |
| O=C(O)c1cc(O)c2c(c1)C(=O)c1cccc(O)c1C2=O | 9 |
| COc1ccc(CCNC(=O)CSc2nnnn2-c2ccccc2OC)cc1OC | 5 |
| CCOC(=O)c1c2n(c3ccc(O)cc13)CCCCC2 | 0 |
| COC(=O)c1[nH]c2cc(OC)ccc2c1NC(=O)CN1CCOCC1 | 0 |
